Screening data from PubChem BioAssay.
Marburg entry inh: blocks Marburg virus binding to or entry into cells | Marburg virus pseudotyped entry inhibition, cell reporter | Potency, µM (series often up to 37.8 µM), without a hit: at the highest dose activity change, negative = inhibition, most hits filed as inhibitors | actives 1.8% (n = 300,000) | AID 540276; calls by dose curve; tested in HEK293 cells; note: potency is the fitted concentration of half-maximal effect
FMDV inh: foot and mouth disease virus antiviral activity; FMDV antiviral cell-based qHTS; Potency, µM (doses to about 57.9 µM), for the others: top-dose activity change, negative = inhibition, most hits filed as inhibitors; actives 1.2% (n = 410,000); AID 1159524; calls by dose curve; tested in HEK293T cells; note: read-out not given here; potency is the fitted concentration of half-maximal effect; nearly all actives have a fitted effect of over 45% in size
HCV inhibitor: blocks hepatitis C virus; actives 3.4% (n = 340,000); Potency, µM (top dose mostly 41.8 µM), for the others: top-dose activity change, negative = inhibition, most hits filed as inhibitors; Huh7.5.1 HCVcc-Cre infection, luciferase reporter, 44 h; AID 651820; active = well fitted inhibition curve with a large enough effect; inconclusive = small, poorly fitted or top-dose-only effect, or another doubt; inactive = no such curve, though single readings can be large or run the other way; note: potency is the fitted concentration of half-maximal effect
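Reporter virus HCVcc-Cre (~0.5 moi) infects cells exposed to compound; seeding density 1,000 cells/well with 4 h settling beforehand. Luminescence, 15 sec read, taken 44 h post-infection following a 15 min RT substrate incubation.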
HCMV inh: blocks human cytomegalovirus replication; AID 1259415; HFF cells, HCMV-luciferase reporter, 72 h; active compounds read low; actives 4.5% (n = 410,000); activity change, negative = inhibition, % at 57.5 µM; in the data active = activity change below about -60%; inconclusive = no clear call, values can overlap the other calls; inactive = above about -39%
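HFF cells seeded 16 h at 37C, treated with compounds, infected with luciferase-reporter HCMV at MOI 1 PFU/cell; luciferase read at 72 h post infection, normalized to buffer-only and Salinomycin controls.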
Lassa entry inh: inhibitors of Lassa virus binding or cell entry | Lassa virus pseudotype entry inhibition, cell reporter | Potency, µM (highest dose often 37.9 µM), for the others: top-dose activity change, negative = inhibition, usual class: inhibitors | actives 1.2% (n = 300,000) | AID 540256; calls by dose curve; tested in HEK293 cells; note: potency is the fitted concentration of half-maximal effect; nearly all actives have a fitted effect of over 50% in size
An asterisk follows results filed as active; [ ] = remark or other dose. Most compounds without a hit are left out; they make up all but 7.9% or so of the library. % is set by controls: 0 for no effect and ±100 for the full control effect.

Results for Cc1ccccc1C(=O)/C(C#N)=N/Nc1c(C)n(C)n(-c2ccccc2)c1=O ?
Marburg entry inh: inconclusive; FMDV inh: -31.7%; HCV inhibitor: inconclusive; HCMV inh: -87.7*; Lassa entry inh: inconclusive

Results for COc1cc(/C=C(/C(=O)c2cccs2)c2nc3ccccc3[nH]2)cc(OC)c1O ?
Marburg entry inh: -85.1%; FMDV inh: 14.1µM*; HCV inhibitor: 10µM*; HCMV inh: -102.4*; Lassa entry inh: inconclusive

What do the screens show for `O=C(Cn1ncc2c3ccccc3n(Cc3ccccc3)c2c1=O)NCCc1ccc(Cl)cc1`?
Marburg entry inh: 10.7%[46.1 µM]; FMDV inh: -25.5%; HCMV inh: -69.5*; Lassa entry inh: 11.4%[46.1 µM]

Results for O=C(NC(=S)Nc1cccc(S(=O)(=O)NC2=NCCC2)c1)c1cc(-c2ccco2)nc2ccccc12 ?
Marburg entry inh: inconclusive; FMDV inh: -9.7%; HCV inhibitor: -19.9%; HCMV inh: -81.0*; Lassa entry inh: -11.9%

How did CC(C)(C)c1ccc(/C=C/C(=O)NC2=NCCS2)cc1 do in these assays?
Marburg entry inh: -26.8%; FMDV inh: -22.5%; HCV inhibitor: inconclusive; HCMV inh: 63.2; Lassa entry inh: 14.1µM*

How did COc1cc(Cl)c(C)cc1NC(=O)Cn1cc(S(=O)(=O)N2CCC(C)CC2)c2ccccc2c1=O do in these assays?
Marburg entry inh: -14.7%[46.1 µM]; FMDV inh: 12.8%; HCMV inh: 15.5; Lassa entry inh: -0.3%[46.1 µM]

Results for CCOc1ccc(C2c3c(-c4ccc(C)cc4)n[nH]c3C(=O)N2c2ccc(Cl)cc2)cc1 (stereo not given) ?
Marburg entry inh: inconclusive; FMDV inh: -20.8%; HCMV inh: -105.9*; Lassa entry inh: inconclusive

How did Cc1[nH]c2ccc(C(=O)OCC(=O)NC3(C#N)CCCCC3)cc2c1C do in these assays?
Marburg entry inh: inconclusive; FMDV inh: inconclusive; HCV inhibitor: inconclusive; HCMV inh: -12.7; Lassa entry inh: 6.31µM*

What do the screens show for `N#C/C(=N\Nc1ccc(Cl)cc1)C(=O)c1ccsc1`?
Marburg entry inh: inconclusive; FMDV inh: 1.2%; HCV inhibitor: inconclusive; HCMV inh: -63.9*; Lassa entry inh: inconclusive

Results for O=C(O)c1ccc(-c2sc(Nc3ccccc3)n[n+]2-c2ccc(F)cc2)cc1 ?
FMDV inh: -12.9%; HCV inhibitor: 18.5%

What do the screens show for `Cc1ccc(/C=N/Nc2nc(N3CCCCC3)nc(N3CCCCC3)n2)o1`?
Marburg entry inh: 1.2%[46.1 µM]; FMDV inh: -18.4%; HCV inhibitor: inconclusive; HCMV inh: -36.1; Lassa entry inh: inconclusive

How did COc1ccc(CCNc2nc(-c3ccccn3)cs2)cc1OC do in these assays?
FMDV inh: -14.5%; HCV inhibitor: inconclusive; HCMV inh: 0.0

Results for O=C(Nc1ccc(N=Nc2ccccc2)c(NC(=O)C2CCCO2)c1)C1CCCO1 (stereo not given) ?
Marburg entry inh: inconclusive; FMDV inh: 34.5%; HCV inhibitor: 2µM*; HCMV inh: -61.2*; Lassa entry inh: inconclusive

What do the screens show for `CCc1sc(C(=O)Nc2nc(-c3ccccn3)cs2)cc1C`?
Marburg entry inh: inconclusive; FMDV inh: 11.6%; HCV inhibitor: 17.8µM*; Lassa entry inh: inconclusive

What do the screens show for `COc1cc(-c2ccc(NC(=O)NC3CC3)c(OC)c2)ccc1NC(=O)NC1CC1`?
HCMV inh: -77.3*

What do the screens show for `NC(=O)[C@@H]1CCCN1C(=O)c1cc(NC(=O)c2ccccc2)cc2ncn(C3CCCC3)c12`?
FMDV inh: 11.6%

How did Cc1ccc(C)c(Cn2c(=O)n(Cc3ccco3)c(=O)c3oc4ccccc4c32)c1 do in these assays?
FMDV inh: -1.0%; HCMV inh: -14.7; Lassa entry inh: 4.4%[46.1 µM]

How did COc1ccc(O)c(/C=N/NC(=O)c2ccc(N3CCCC3=O)cc2)c1 do in these assays?
Marburg entry inh: inconclusive; FMDV inh: -19.2%; HCV inhibitor: 11.2µM*; HCMV inh: inconclusive; Lassa entry inh: inconclusive

Results for COC(=O)c1ccccc1-c1c2ccc(=N)cc-2oc2cc(N)ccc12 ?
Marburg entry inh: inconclusive; FMDV inh: 0.0%; HCV inhibitor: inconclusive; HCMV inh: -97.0*; Lassa entry inh: 7.94µM*

How did CCN(CC)Cc1c(C(=O)N/N=C/c2ccco2)nnn1-c1nonc1N do in these assays?
FMDV inh: 2.0%; HCV inhibitor: 11.2%; HCMV inh: 9.3

What do the screens show for `CC(=NCc1ccco1)c1c(O)n(C2CCCCC2)c(=O)[nH]c1=O`?
Marburg entry inh: 18.0%; FMDV inh: -18.0%; HCV inhibitor: -23.3%; HCMV inh: -3.8; Lassa entry inh: 2.1%

Results for COc1ccc(C)cc1NC(=O)CC1NCCNC1=O (stereo not given) ?
Marburg entry inh: 7.2%[46.1 µM]; FMDV inh: -7.9%; HCMV inh: 1.1; Lassa entry inh: -3.9%[46.1 µM]

Results for CSCCC(NC(=O)c1cccc(C)c1)C(=O)NCc1cccs1 (stereo not given) ?
FMDV inh: 2.7%; HCV inhibitor: 8.0%; HCMV inh: -16.2

How did O=C(Nc1sc2c(c1C(=O)NCc1cccnc1)CCCC2)c1ccco1 do in these assays?
Marburg entry inh: inconclusive; FMDV inh: -13.8%; HCV inhibitor: 7.94µM*; HCMV inh: 38.8; Lassa entry inh: -7.6%

Results for CC(=O)N1CCc2cc(S(=O)(=O)NCCC(=O)NCCc3ccc(Cl)cc3)ccc21 ?
FMDV inh: inconclusive; HCV inhibitor: inconclusive; HCMV inh: -74.9*

What do the screens show for `CCOc1cc(C(=O)NCc2ccc3c(c2)CCN3C(=O)c2ccc(F)cc2)cc(OCC)c1OCC`?
FMDV inh: -18.6%; HCMV inh: -5.2; Lassa entry inh: 6.4%[46.1 µM]

What do the screens show for `O=C(C(NS(=O)(=O)c1cccs1)c1ccccc1)N1CCN(c2ccccc2F)CC1` (stereo not given)?
Marburg entry inh: inconclusive; FMDV inh: -17.3%; HCV inhibitor: inconclusive; HCMV inh: -23.3; Lassa entry inh: 7.3µM*

How did CCOC(=O)c1ccc(NC(=O)CCc2nc(-c3ccc(C)cc3)no2)cc1 do in these assays?
Marburg entry inh: -0.9%; FMDV inh: inconclusive; HCV inhibitor: 8.91µM*; HCMV inh: -30.4; Lassa entry inh: inconclusive

How did Cc1cc2c(c(=O)o1)C(c1cccs1)C(C#N)=C(N)O2 (stereo not given) do in these assays?
Marburg entry inh: 28.7%; FMDV inh: -24.1%; HCV inhibitor: 2.7%; HCMV inh: -3.1; Lassa entry inh: -6.2%

What do the screens show for `COC(=O)CN1C(=O)CSc2ccc(S(=O)(=O)Nc3cccc(Br)c3)cc21`?
FMDV inh: 42.0%; HCMV inh: -31.2; Lassa entry inh: 0.1%[46.1 µM]

Results for Cc1cc(NC(=O)COc2cccc([N+](=O)[O-])c2)no1 ?
FMDV inh: -16.4%; HCV inhibitor: -3.5%; HCMV inh: -25.6

What do the screens show for `COc1ccc(C(=O)Oc2ccc(C(c3c(C)[nH][nH]c3=O)c3c(C)[nH][nH]c3=O)cc2)cc1`?
Marburg entry inh: inconclusive; FMDV inh: 9.7%; HCMV inh: 6.5; Lassa entry inh: 5.8%[46.1 µM]

What do the screens show for `O=C1c2ccccc2C(=O)c2c(NCCc3ccc(O)cc3)ccc(NCCc3ccc(O)cc3)c21`?
Marburg entry inh: 20.6µM*; Lassa entry inh: 5.17µM*
